Laboratory results reported in the supplement of paper PMC10849652.
About 7,900 targets were measured; listed, in parts, are those with a hit and a random draw of the rest. About 0.6% of all pairs of compound and target were hits. Unmarked numbers belong to inactive results.

Experiments:
Experiment in all cases: log2 fold change, soluble protein after heating vs DMSO (PISA); higher = thermal stabilisation; K562 cells, 10 uM, 30 min; active = over 0.2 and 3.5 SD of the protein, either way, in both replicates (recomputed)
[1] = compound: CC1=C(C=C(C=C1)NC(=O)C2=CC(=CC=C2)C(C)(C)C#N)NC3=CC4=C(C=C3)N=CN(C4=O)C
In short: (§1)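 For each measurement, 10 μM compound was applied for 30 min to K562 cells at 2×10^6 cells/mL. Aliquots were heated for 3 min across 48°C-58°C, pooled, and extracted in PBS with 0.5% NP-40 at 4°C; the supernatant after 21,000xg for 90 min was soluble protein. This was quantified by TMTpro 16plex LC-MS/MS with channel sums equalised, and thermal stability was reported relative to control samples from duplicates, on a log2 fold-change scale.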

[2] = compound: CC1=C(C=C(C=C1)NC(=O)C2=CC(=CC=C2)N(C)C)NC(=O)C3=CC=C(C=C3)O
In short: as §1

[3] = compound: CC1=CC=C(C=C1)SC2=C3C=C(SC3=CN=C2)C(=O)N
In short: as §1

[4] = compound: CC1=NC(=CC=C1)C2=C(N=C(N2)C(C)(C)C)C3=CC4=NC=CN=C4C=C3
In short: as §1

Nexturastat A = compound: CCCCN(Cc1ccc(C(=O)NO)cc1)C(=O)Nc1ccccc1 [Nexturastat A]
In short: as §1

vemurafenib = compound: CCCS(=O)(=O)Nc1ccc(F)c(C(=O)c2c[nH]c3ncc(-c4ccc(Cl)cc4)cc23)c1F [vemurafenib]
In short: as §1

[5] = compound: CCCS(=O)(=O)Nc1ccc(F)c(C(=O)c2c[nH]c3ncc(Cl)cc23)c1F
In short: as §1

[6] = compound: CCCc1cc(C)[nH]c(=O)c1CNC(=O)c1cc(-c2ccnc(N3CCN(C)CC3)c2)cc2c1cnn2C(C)C
In short: as §1

givinostat = compound: CCN(CC)Cc1ccc2cc(COC(=O)Nc3ccc(C(=O)NO)cc3)ccc2c1 [givinostat]
In short: as §1

barasertib = compound: CCN(CCCOc1ccc2c(Nc3cc(CC(=O)Nc4cccc(F)c4)[nH]n3)ncnc2c1)CCOP(=O)(O)O [barasertib]
In short: as §1

UniProt Q9NZN8, sequence (Q9NZN8 whole entry, looked up): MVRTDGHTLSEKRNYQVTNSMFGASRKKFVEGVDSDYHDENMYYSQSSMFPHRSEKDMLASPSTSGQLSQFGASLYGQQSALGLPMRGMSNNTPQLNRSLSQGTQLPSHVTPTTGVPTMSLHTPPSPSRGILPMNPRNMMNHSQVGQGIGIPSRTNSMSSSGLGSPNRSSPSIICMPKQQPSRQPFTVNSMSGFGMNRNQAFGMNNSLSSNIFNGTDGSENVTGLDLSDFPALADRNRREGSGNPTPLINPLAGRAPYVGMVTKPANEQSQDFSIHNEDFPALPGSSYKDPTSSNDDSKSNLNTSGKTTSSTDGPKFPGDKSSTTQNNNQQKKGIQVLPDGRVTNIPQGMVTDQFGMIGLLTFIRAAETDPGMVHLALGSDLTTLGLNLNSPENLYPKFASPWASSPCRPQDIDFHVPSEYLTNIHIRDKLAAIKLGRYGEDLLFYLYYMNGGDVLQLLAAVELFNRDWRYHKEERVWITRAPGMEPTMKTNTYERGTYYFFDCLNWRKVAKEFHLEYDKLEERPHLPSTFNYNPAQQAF
UniProt P46108, sequence (P46108 whole entry, looked up): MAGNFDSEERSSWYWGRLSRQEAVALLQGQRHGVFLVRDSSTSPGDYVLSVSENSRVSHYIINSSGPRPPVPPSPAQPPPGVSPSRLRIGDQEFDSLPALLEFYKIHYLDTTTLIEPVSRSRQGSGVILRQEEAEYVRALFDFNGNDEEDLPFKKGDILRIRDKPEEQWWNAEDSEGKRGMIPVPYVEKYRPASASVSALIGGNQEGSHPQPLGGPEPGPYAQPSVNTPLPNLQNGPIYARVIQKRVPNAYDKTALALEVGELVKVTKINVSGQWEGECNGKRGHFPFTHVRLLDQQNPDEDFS
UniProt O43405, sequence (O43405 whole entry, looked up): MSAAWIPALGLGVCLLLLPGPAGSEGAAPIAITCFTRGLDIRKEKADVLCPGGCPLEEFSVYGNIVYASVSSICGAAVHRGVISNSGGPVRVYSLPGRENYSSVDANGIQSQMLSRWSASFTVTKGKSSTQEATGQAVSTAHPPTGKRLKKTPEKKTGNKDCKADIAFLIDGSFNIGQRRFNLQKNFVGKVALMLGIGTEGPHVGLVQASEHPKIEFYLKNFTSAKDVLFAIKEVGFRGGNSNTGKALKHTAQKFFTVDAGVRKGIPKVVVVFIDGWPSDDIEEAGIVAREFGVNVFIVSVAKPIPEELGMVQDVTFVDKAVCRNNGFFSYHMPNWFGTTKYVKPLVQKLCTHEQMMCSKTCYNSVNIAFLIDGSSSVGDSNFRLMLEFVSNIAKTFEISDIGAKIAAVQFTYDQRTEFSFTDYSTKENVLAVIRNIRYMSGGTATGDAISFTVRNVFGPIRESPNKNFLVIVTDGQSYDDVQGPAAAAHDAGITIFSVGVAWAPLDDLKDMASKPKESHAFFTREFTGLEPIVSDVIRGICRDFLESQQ
UniProt Q96CF2, sequence (Q96CF2 whole entry, looked up): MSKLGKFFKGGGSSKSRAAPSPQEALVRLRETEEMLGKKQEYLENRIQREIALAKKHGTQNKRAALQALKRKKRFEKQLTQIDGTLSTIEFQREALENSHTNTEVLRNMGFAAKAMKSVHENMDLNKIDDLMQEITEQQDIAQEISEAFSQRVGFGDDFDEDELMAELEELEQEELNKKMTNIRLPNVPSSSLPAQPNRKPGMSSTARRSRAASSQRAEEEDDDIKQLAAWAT
UniProt Q96RR4, sequence (Q96RR4 whole entry, looked up): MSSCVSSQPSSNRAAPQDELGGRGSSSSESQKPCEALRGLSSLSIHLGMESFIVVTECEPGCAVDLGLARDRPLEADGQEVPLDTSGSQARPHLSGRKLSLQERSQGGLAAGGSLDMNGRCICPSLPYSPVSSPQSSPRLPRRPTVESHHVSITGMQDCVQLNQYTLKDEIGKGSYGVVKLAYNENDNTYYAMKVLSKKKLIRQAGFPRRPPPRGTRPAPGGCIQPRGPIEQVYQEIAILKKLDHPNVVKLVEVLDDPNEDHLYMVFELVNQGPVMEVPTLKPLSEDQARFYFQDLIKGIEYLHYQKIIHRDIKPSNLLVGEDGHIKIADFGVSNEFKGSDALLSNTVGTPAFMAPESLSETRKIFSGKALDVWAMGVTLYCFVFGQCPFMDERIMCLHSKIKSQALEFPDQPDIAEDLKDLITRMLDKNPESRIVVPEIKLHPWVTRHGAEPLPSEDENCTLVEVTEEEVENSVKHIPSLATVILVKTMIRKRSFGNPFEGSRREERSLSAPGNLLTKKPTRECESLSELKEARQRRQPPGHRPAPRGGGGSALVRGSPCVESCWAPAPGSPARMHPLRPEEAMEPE
UniProt Q5T5Y3, sequence (Q5T5Y3 whole entry, looked up): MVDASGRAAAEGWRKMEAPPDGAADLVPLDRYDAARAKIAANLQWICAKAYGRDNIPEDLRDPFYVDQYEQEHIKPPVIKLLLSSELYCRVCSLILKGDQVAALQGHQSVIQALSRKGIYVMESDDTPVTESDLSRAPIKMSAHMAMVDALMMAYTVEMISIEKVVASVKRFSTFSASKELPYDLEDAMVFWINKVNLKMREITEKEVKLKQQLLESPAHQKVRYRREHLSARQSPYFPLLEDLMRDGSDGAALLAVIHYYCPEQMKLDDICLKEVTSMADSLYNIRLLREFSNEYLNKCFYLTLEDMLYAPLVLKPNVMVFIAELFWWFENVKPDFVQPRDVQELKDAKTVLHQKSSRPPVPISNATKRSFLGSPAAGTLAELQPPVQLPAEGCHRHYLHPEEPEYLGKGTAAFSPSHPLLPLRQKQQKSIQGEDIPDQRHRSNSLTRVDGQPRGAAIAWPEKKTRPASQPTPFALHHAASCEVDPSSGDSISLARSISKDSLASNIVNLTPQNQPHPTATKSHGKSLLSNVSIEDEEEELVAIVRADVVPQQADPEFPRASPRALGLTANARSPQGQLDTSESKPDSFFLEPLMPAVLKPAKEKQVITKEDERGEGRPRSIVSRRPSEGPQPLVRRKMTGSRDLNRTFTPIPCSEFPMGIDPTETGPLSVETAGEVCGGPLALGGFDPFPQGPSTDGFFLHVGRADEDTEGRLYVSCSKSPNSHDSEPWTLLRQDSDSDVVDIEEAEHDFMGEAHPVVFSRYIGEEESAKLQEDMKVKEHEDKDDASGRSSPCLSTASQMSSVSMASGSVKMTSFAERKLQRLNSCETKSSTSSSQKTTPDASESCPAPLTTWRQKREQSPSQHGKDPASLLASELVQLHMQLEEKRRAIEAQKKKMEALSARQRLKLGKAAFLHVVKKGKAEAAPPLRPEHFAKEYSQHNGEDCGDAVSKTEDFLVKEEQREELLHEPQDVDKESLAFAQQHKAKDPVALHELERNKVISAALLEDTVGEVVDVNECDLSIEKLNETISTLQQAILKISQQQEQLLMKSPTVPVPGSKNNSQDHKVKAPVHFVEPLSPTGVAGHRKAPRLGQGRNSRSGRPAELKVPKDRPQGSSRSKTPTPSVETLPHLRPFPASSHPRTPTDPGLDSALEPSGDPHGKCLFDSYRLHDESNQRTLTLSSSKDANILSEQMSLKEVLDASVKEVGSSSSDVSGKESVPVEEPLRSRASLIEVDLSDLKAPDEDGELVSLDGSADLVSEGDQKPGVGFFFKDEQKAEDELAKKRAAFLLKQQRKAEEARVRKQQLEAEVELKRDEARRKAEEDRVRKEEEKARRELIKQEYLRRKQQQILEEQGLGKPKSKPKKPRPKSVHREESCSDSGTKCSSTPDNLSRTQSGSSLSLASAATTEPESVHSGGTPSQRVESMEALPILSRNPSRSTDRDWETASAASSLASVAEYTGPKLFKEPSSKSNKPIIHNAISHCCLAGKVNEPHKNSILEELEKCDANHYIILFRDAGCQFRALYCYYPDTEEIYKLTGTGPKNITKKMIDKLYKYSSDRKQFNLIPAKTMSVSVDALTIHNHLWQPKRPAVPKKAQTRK
UniProt Q99807, sequence (Q99807 whole entry, looked up): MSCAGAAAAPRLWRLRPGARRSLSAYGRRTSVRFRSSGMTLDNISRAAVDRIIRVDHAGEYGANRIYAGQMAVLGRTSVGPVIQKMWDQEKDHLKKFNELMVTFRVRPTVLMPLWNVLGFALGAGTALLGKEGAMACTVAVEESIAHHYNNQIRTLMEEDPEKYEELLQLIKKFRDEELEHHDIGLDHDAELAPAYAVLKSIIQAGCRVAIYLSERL
UniProt Q12996, sequence (Q12996 whole entry, looked up): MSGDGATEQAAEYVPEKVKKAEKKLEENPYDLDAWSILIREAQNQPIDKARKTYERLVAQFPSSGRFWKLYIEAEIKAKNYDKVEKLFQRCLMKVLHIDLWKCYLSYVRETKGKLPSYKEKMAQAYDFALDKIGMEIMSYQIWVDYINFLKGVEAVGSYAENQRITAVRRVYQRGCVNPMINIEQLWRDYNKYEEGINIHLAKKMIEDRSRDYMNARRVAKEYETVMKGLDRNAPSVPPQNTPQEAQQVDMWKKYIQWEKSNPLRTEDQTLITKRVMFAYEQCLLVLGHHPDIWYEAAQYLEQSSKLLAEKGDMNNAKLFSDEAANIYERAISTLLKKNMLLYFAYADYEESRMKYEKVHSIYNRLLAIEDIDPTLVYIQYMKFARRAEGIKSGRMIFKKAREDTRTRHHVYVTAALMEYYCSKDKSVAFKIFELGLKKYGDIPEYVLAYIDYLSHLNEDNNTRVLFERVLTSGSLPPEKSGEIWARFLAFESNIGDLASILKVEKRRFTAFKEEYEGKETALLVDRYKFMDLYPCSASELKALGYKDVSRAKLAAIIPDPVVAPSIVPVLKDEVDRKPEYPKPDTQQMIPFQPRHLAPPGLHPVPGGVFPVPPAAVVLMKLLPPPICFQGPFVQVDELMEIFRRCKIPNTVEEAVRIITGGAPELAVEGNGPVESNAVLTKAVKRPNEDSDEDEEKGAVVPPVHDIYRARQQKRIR
UniProt P09497, sequence (P09497 whole entry, looked up): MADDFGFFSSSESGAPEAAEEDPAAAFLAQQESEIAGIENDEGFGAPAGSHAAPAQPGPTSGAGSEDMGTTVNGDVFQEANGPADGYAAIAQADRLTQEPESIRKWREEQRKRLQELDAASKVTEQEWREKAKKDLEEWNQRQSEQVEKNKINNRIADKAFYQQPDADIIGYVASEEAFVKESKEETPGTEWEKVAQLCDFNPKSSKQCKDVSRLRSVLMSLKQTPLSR

Target | log2 fold change [1] | log2 fold change [2] | log2 fold change [3] | log2 fold change [4] | log2 fold change (Nexturastat A) | log2 fold change (vemurafenib) | log2 fold change [5] | log2 fold change [6] | log2 fold change (givinostat) | log2 fold change (barasertib)
CBX5 (UniProt P45973) | 0.051 | 0.029 | 0.073 | 0.113 | 0.027 | 0.045 | 0.085 | -0.051 | 0.043 | -0.05
COASY isoform 2 (UniProt Q13057) | -0.002 | -0.058 | 0.057 | 0.029 | 0.021 | 0.054 | 0.209 | -0.007 | -0.04 | 0.029
COCH (UniProt O43405) | 0.072 | 0.053 | 0.059 | 0.005 | 0.046 | -0.067 | -0.05 | 0.076 | -0.049 | 0
CDK4 (UniProt P11802) | -0.077 | -0.003 | 0.015 | -0.005 | 0.166 | -0.161 | -0.128 | -0.025 | -0.009 | -0.023
CDK13 (UniProt Q14004) | 0.045 | 0.027 | -0.047 | 0.056 | -0.212 | -0.056 | -0.037 | -0.011 | -0.021 | -0.029
CDK5RAP3 isoform 4 (UniProt Q96JB5) | 0.018 | -0.035 | 0.008 | 0.015 | 0.051 | 0.044 | 0.077 | -0.015 | 0.109 | 0.029
CRK (UniProt P46108) | -0.814 (active) | -0.019 | 0.015 | 0.091 | -0.006 | 0.048 | 0.009 | -0.008 | 0.002 | 0.046
C9orf72 (UniProt Q96LT7) | 0.108 | -0.009 | 0.027 | -0.014 | -0.102 | -0.139 | -0.038 | 0.007 | -0.022 | 0.042
COQ7 (UniProt Q99807) | 0.028 | 0.086 | 0.02 | 0.018 | -0.068 | -0.002 | -0.061 | -0.034 | -0.091 | 0.023
CHMP4C (UniProt Q96CF2) | -0.173 | -0.01 | 0.02 | 0.081 | 0.443 (active) | 0.019 | -0.022 | -0.021 | -0.07 | 0.01
CSTF3 (UniProt Q12996) | -0.038 | 0.014 | -0.005 | 0.006 | -0.072 | -0.005 | -0.008 | -0.029 | -0.05 | 0.007
CPQ (UniProt Q9Y646) | 0.001 | 0.025 | -0.005 | -0.005 | -0.016 | 0.043 | 0.006 | 0.024 | 0.011 | -0.002
CEPT1 (UniProt Q9Y6K0) | 0.048 | 0.068 | 0.005 | 0.069 | -0.123 | 0.123 | 0.016 | -0.122 | -0.023 | 0.013
CHKA (UniProt P35790) | -0.011 | -0.048 | -0.125 | 0.033 | 0.036 | -0.017 | 0.019 | -0.164 | 0.334 (active) | 0.05
CLTB (UniProt P09497) | -0.003 | -0.025 | -0.007 | 0.037 | -0.039 | -0.009 | -0.012 | -0.036 | 0.047 | -0.023
CDC42EP1 (UniProt Q00587) | -0.005 | 0.034 | -0.002 | 0.073 | 0.022 | 0.011 | -0.022 | 0.075 | 0.15 | -0.004
CPSF3 (UniProt Q9UKF6) | -0.014 | 0.005 | -0.006 | -0.012 | -0.085 | 0.017 | 0.063 | -0.001 | -0.03 | 0.022
CAMKK2 (UniProt Q96RR4) | 0.022 | 0.024 | -0.044 | -0.009 | 0.154 | 0.037 | -0.043 | 0.277 | -0.017 | 0.058
CLCN3 isoform 2 (UniProt P51790) | -0.055 | 0.002 | 0.008 | 0.061 | -0.026 | 0 | 0.03 | -0.023 | 0.029 | -0.006
CHST11 (UniProt Q9NPF2) | 0.019 | 0.099 | 0.189 | 0.047 | 0.013 | 0.027 | 0.384 (active) | 0.089 | -0.029 | 0.049
CCAR2 isoform 2 (UniProt Q8N163) | 0.032 | -0.048 | -0.017 | 0.001 | 0 | 0.042 | 0.05 | 0.28 | 0.144 | 0.026
CBS (UniProt P35520) | 0.031 | -0.001 | 0.004 | 0.019 | -0.08 | -0.021 | -0.004 | -0.016 | -0.135 | 0.02
CCDC59 (UniProt Q9P031) | -0.067 | -0.017 | -0.144 | -0.213 | 0.549 (active) | -0.037 | 0.008 | 0.113 | 0.086 | -0.013
CDC42SE1 (UniProt Q9NRR8) | 0.132 | 0.059 | 0.016 | -0.09 | -0.115 | -0.007 | 0.051 | -0.705 | -0.236 | 0.071
CDK11B (UniProt P21127) | -0.079 | 0.214 | -0.109 | 0.071 | 0.038 | 0.029 | -0.064 | -0.063 | 0.114 | 0.028
CNOT2 (UniProt Q9NZN8) | -0.075 | 0.136 | -0.027 | 0.008 | 0.017 | -0.03 | 0.006 | -0.018 | 0.059 | 0.01
CAMSAP1 isoform 3 (UniProt Q5T5Y3) | 0.03 | -0.009 | -0.02 | -0.101 | 0.168 | -0.274 | 0.042 | -0.19 | 0.151 | 0.077
COMMD1 (UniProt Q8N668) | 0.037 | -0.064 | -0.048 | 0.056 | 0.011 | -0.038 | 0.097 | 0.056 | 0.122 | 0.057
CASP3 (UniProt P42574) | -0.049 | 0.086 | 0.009 | 0.065 | -0.025 | -0.009 | 0.022 | 0.113 | -0.029 | -0.005
CNTN4 (UniProt Q8IWV2) | -0.053 | 0 | 0.035 | -0.244 | 0.342 | -0.038 | 0.058 | 0.364 | 0.278 | 0.055
